Results filed as inconclusive are left out. Calls of active or inactive are those of the source. Unless noted, the call rests on the fitted dose curve; in most records, active means well fitted curve in the direction sought with a large enough effect in the repeat runs; inconclusive means weak or mixed curves; inactive means no such curve, though single readings can be large; an effect the other way counts as inactive or inconclusive.
Assays:
[1] = qHTS assay to identify small molecule agonists of the vitamin D receptor (VDR) signaling pathway - cell viability counter screen (AID 743224); further: series mostly up to about 63 µM; nearly all actives have a fitted effect of over 50% in size
In short: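 CellTiter-Glo viability readout on VDR-bla cells, measured after 16 h of compound treatment at 37C in the same wells.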

[2] = qHTS assay to identify small molecule antagonists of the vitamin D receptor (VDR) signaling pathway - cell viability counter screen (AID 743225); further: nearly all actives have a fitted effect of over 50% in size
In short: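 Cytotoxicity counter screen read by CellTiter-Glo luminescence (30 min, room temperature) in the same wells as the VDR-bla antagonist readout. HEK 293T VDR-UAS-bla cells had 16 h at 37C with compound and 3 nM (final) 1-alpha,25-dihydroxyvitamin D3, then 2 h with FRET substrate.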

[3] = qHTS assay to identify small molecule agonists of the NFkB signaling pathway (AID 1159509; active means well fitted curve in the direction sought with a large enough effect in the signal ratio in the repeat runs, not every such curve was filed as active; the % refers to the signal ratio; further: series mostly up to about 61 µM)
In short: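 Beta-lactamase reporter assay run in quantitative high-throughput format on an NF-kB-responsive ME-180 line, with 5 hr compound treatment and a FRET-based blue/green fluorescence readout.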

[4] = qHTS assay to identify small molecule agonists of the NFkB signaling pathway - cell viability counter screen (AID 1159515; calls by dose curve; further: series mostly up to about 61 µM; nearly all actives have a fitted effect of over 55% in size)
In short: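 Tox21 library compounds were tested for cytotoxicity against NFkB-bla ME-180 cells during a 5 hr exposure at 37 C. CellTiter-Glo luminescence served as the viability read-out.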

[5] = qHTS assay to identify small molecule agonists of the endoplasmic reticulum stress response signaling pathway (AID 1159516; active means well fitted activation curve with a large enough effect in the signal ratio in the repeat runs, not every such curve was filed as active; the % refers to the signal ratio)
In short: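 Fluorescence at 460 and 530 nm (405 nm excitation) reports beta-lactamase from an ER stress response element in HeLa cells treated 5 hr at 37 C.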

[6] = qHTS assay to identify small molecule agonists of the endoplasmic reticulum stress response signaling pathway - cell viability counter screen (AID 1159517; calls by dose curve; further: series mostly up to about 61 µM; nearly all actives have a fitted effect of over 50% in size)
In short: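 Steps: seed 1,500 ESRE-bla HeLa cells per well; incubate overnight at 37 C, 5% CO2; add compounds in DMSO for 5 hr; run FRET substrate 2 hr RT; add CellTiter-Glo, wait 30 min, read luminescence.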

[7] = qHTS assay to identify small molecule antagonists of the retinoid-related orphan receptor gamma (ROR-gamma) signaling pathway - cell viability counter screen (AID 1159520); further: nearly all actives have a fitted effect of over 50% in size
In short: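 Tet-on ROR gamma CHO cells were given compounds for 2 hr, then doxycycline hyclate at 1 uM final, and incubated 16 hr at 37 C. Viability was measured as ATP content by CellTiter-Glo luminescence.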

[8] = biological target: Nuclear receptor ROR-gamma (Homo sapiens) (UniProt P51449); assay: qHTS assay to identify small molecule antagonists of the retinoid-related orphan receptor gamma (ROR-gamma) signaling pathway (AID 1159521)
In short: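 Antagonist read-out: drop in luminescence (ONE-Glo) from an RORE-LUC reporter in CHO cells with doxycycline-inducible ROR-gamma; 2 hr compound pretreatment, 1 uM doxycycline, 16 hr incubation at 37 C.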

[9] = qHTS assay to identify small molecule agonists of the AP-1 signaling pathway - cell viability counter screen (AID 1159525; calls by dose curve; further: nearly all actives have a fitted effect of over 55% in size)
In short: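 Same-well cytotoxicity counter screen of the Tox21 10K library in ME-180 cells. The readout is ATP-dependent luminescence after 5 h compound treatment. Data are normalised to DMSO and tetra n-octyl ammonium bromide controls.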

[10] = qHTS assay to identify small molecule agonists of the AP-1 signaling pathway (AID 1159526; calls by dose curve)
[11] = biological target: Retinoic acid receptor RXR-alpha (Homo sapiens) (UniProt P19793); assay: qHTS assay to identify small molecule agonists of the RXR signaling pathway (AID 1159527; calls by dose curve; further: nearly all actives have a fitted effect of over 35% in size)
Chain of Retinoic acid receptor RXR-alpha (Homo sapiens) (P19793 whole entry, looked up): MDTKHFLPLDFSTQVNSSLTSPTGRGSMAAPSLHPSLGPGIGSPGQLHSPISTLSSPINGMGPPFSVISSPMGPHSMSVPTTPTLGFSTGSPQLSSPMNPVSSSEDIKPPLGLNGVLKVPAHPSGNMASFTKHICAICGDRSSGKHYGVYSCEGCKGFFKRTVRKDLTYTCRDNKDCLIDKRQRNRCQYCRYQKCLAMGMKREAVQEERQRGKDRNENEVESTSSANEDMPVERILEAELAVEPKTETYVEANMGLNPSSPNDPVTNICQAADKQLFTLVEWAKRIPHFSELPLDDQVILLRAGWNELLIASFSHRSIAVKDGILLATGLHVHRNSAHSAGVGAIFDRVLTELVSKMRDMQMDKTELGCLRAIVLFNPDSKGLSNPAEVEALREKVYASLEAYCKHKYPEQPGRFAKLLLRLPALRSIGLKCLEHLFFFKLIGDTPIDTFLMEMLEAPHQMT
In short: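 Agonist-mode beta-lactamase reporter assay: HEK 293T RXR-alpha-UAS-bla cells treated 16 hr at 37 C with compounds, 9-cis retinoic acid as positive control. LiveBLAzer FRET substrate, 405 nm excitation, 460/530 nm emission.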

[12] = qHTS assay to identify small molecule agonists of the RXR signaling pathway - cell viability counter screen (AID 1159529)
In short: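 CellTiter-Glo luminescence gave viability in the wells also read for beta-lactamase. Cells (RXR-alpha-UAS-bla HEK 293T, 2% charcoal-stripped FBS medium) had 5 hr plating, then 16 hr compound exposure at 37 C; tetraoctyl ammonium bromide served as positive control.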

[13] = qHTS assay to identify small molecule antagonists of the retinoid acid receptor (RAR) signaling pathway - cell viability counter screen (AID 1159551); further: nearly all actives have a fitted effect of over 35% in size
In short: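 In this counter screen, the RARE-luciferase line C3RL4 was exposed for 6 h at 37 C and 5% CO2 to compounds with retinol at 1 uM final. Cellular ATP, read by luminescence, served as the viability measure.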

[14] = qHTS assay to identify small molecule antagonists of the retinoic acid receptor (RAR) signaling pathway (AID 1159552; further: nearly all actives have a fitted effect of over 50% in size)
In short: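 Luminescent RARE reporter read-out in C3RL4 cells: 6 hr co-treatment at 37 C of test compounds with retinol at 1 uM final. Cells plated overnight beforehand; luciferase reagent incubated 30 min at room temperature before reading.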

[15] = qHTS assay to identify small molecule agonists of the retinoic acid receptor (RAR) signaling pathway (AID 1159553)
In short: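 In this cell-based screen, 1,000 C3RL4 cells per well were cultured overnight, dosed with test chemicals in DMSO for 6 hr, and assessed for RARE luciferase luminescence.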

[16] = qHTS assay to identify small molecule antagonists of the estrogen related receptor (ERR) signaling pathway - cell viability counter screen (AID 1224818); further: series mostly up to about 46 µM
In short: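 Viability of ERR cells, CellTiter-Fluor fluorescence; 17.5 h compound exposure at 37 C, DMSO vehicle; 30 min reagent incubation at 37 C/5% CO2.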

[17] = qHTS assay to identify small molecule antagonists of the estrogen related receptor signaling pathway with the pleiotropic PPARgamma coactivator (PGC) cell viability counter screen (AID 1224822; further: series mostly up to about 46 µM)
In short: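 17.5 h compound treatment of PGC/ERR cells at 37 C; readout CellTiter-Fluor fluorescence; run alongside the PGC/ERR antagonist screen to flag cytotoxic compounds.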

Measured: Potency

Brc1ccc(Br)c(Br)c1
inactive: [1] | [2] | [3] | [4] | [5] | [6] | [7] | [8] | [9] | [10] | [11] | [12] | [13] | [14] | [15]

OCc1cccc(Oc2ccccc2)c1
inactive: [1] | [2] | [3] | [4] | [5] | [6] | [7] | [8] | [9] | [10] | [11] | [12] | [13] | [14] | [15]

CC(C)CCCCCCCOC(=O)CCCCC(=O)OCCCCCCCC(C)C
inactive: [1] | [2] | [3] | [4] | [5] | [6] | [7] | [8] | [9] | [10] | [11] | [12] | [13] | [15]

Cc1ccc([N+](=O)[O-])cc1S(=O)(=O)O
inactive: [1] | [2] | [3] | [4] | [5] | [6] | [7] | [8] | [9] | [10] | [11] | [12] | [13] | [15]

O=C(O)Cn1c(=O)n(Cc2ccc(Br)cc2F)c(=O)c2ccc(Cl)cc21
inactive: [1] | [2] | [3] | [4] | [5] | [6] | [7] | [8] | [9] | [10] | [11] | [12] | [13] | [15]

O=C1CCCC1
inactive: [1] | [2] | [3] | [4] | [5] | [6] | [7] | [8] | [9] | [10] | [11] | [12] | [13] | [14] | [15]

O=C(O)c1ccc(C(=O)O)c(C(=O)O)c1
inactive: [1] | [2] | [3] | [4] | [5] | [6] | [7] | [8] | [9] | [10] | [11] | [12] | [13] | [14] | [15]

COc1ccc([N+](=O)[O-])cc1N
inactive: [1] | [2] | [3] | [4] | [5] | [6] | [7] | [8] | [9] | [10] | [11] | [12] | [13] | [15]

O=c1[nH]cnc2[nH]ncc12
inactive: [1] | [2] | [3] | [4] | [5] | [6] | [7] | [8] | [9] | [10] | [11] | [12] | [13] | [14] | [15] | [16] | [17]

CC(C)CC(=O)CC(C)CC(C)C (centres undefined)
inactive: [1] | [2] | [3] | [4] | [5] | [6] | [7] | [8] | [9] | [10] | [11] | [12] | [13] | [14] | [15]

N[C@H](Cc1c[nH]c2ccccc12)C(=O)O
inactive: [1] | [2] | [3] | [4] | [5] | [6] | [7] | [8] | [9] | [10] | [11] | [12] | [13] | [14] | [15]

C=C(C)CNCC
inactive: [1] | [2] | [3] | [4] | [5] | [6] | [7] | [8] | [9] | [10] | [11] | [12] | [13] | [14] | [15]

CCCCCCCCCCCCCCCC(=O)OC(C)C
inactive: [1] | [2] | [3] | [4] | [5] | [6] | [7] | [8] | [9] | [10] | [11] | [12] | [13] | [14] | [15]

CC(=O)OCc1ccccc1
inactive: [1] | [2] | [3] | [4] | [5] | [6] | [7] | [8] | [9] | [10] | [11] | [12] | [13] | [14] | [15]

CC1(C)NC(=O)NC1=O
inactive: [1] | [2] | [3] | [4] | [5] | [6] | [7] | [8] | [9] | [10] | [11] | [12] | [13] | [15]

c1ccc(Oc2ccccc2)cc1
inactive: [1] | [2] | [3] | [4] | [5] | [6] | [7] | [8] | [9] | [10] | [11] | [12] | [13] | [14] | [15]

NCCN1CCNCC1
inactive: [1] | [2] | [3] | [4] | [5] | [6] | [7] | [8] | [9] | [10] | [11] | [12] | [13] | [15]

NCCCCCCN
inactive: [1] | [2] | [3] | [4] | [5] | [6] | [7] | [8] | [9] | [10] | [11] | [12] | [13] | [14] | [15]

CC(C)=CCl
inactive: [1] | [2] | [3] | [4] | [5] | [6] | [7] | [8] | [9] | [10] | [11] | [12] | [13] | [15]

CCOC(=O)n1ccn(C)c1=S
inactive: [1] | [2] | [3] | [4] | [5] | [6] | [7] | [8] | [9] | [10] | [11] | [12] | [13] | [15]
